# MBNL1 CUG block: inhibitors of human MBNL1 binding to CUG repeat RNA; Q9NR56; TR-FRET MBNL1-His/biotin-(CUG)12 binding, 665/545 ratio; Potency, µM (top dose mostly 57.5 µM), for the others: at the top dose activity change, negative = inhibition, hits mostly inhibitors; 280,000 tested, 0.036% active; AID 2675; active means well fitted inhibition curve with a large enough effect in the signal ratio, with a control signal flat, not every such curve was filed as active; inconclusive means small, poorly fitted or top-dose-only effect, or effect the other way, or a change in a side signal; inactive means no such curve, though single readings can be large or run the other way; the % refers to the signal ratio; further: potency means the concentration at half of the fitted maximal effect; on the % scale 0 is the no-effect control and ±100 the full control effect
#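 His-tagged MBNL1 binding to biotinylated (CUG)12 RNA was measured by TR-FRET using terbium anti-His antibody (0.055 ng/ul final) and streptavidin-XL665 (5 nM final). Compounds were titrated 92 nM to 58 uM; 60 min at room temperature.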
# Vif-A3F inh: blocks the Vif interaction with APOBEC3F; AID 602313; Potency, µM (titrated, usually from 46.1 µM), inactives show at the highest dose activity, negative = active; 390,000 tested, 0.2% active; HeLa A3F-eYFP + Vif (tagged APOBEC3F with the HIV-1 protein that degrades it), YFP fluorescence increase; further: potency means the concentration at half of the fitted maximal effect; % of control where 0% means no effect; nearly all actives have a fitted effect of over 65% in size
#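 HeLa cells stably expressing Vif plus C-terminally eYFP-tagged A3F were seeded, incubated overnight at 37 deg C, dosed with compound, incubated overnight again at 37 deg C. Yellow fluorescence (Ex 488/Em 500-530) reported blocked Vif-mediated A3F-eYFP degradation.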
# Epigenetic derep: derepresses silenced GFP reporter in murine cells; murine LDR cells, GFP reporter derepression, 30 h; Potency, µM (titrated, usually from 53.9 µM), inactives show at the highest dose GFP activation, most hits filed as activators; 280,000 tested, 0.2% active; AID 1865; further: potency means the concentration at half of the fitted maximal effect; % of control where 0% means no effect; nearly all actives have a fitted effect of over 60% in size
#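 Reporter derepression read as number of fluorescent GFP-positive objects, 20-120 um in size, counted by laser-scanning cytometer. Mouse LDR line with an epigenetically silenced CMV-GFP locus; compound incubation 30 h, 37 C.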
# PTAP TSG101 blk: blocks PTAP/TSG101 interaction to inhibit HIV-1 budding; Q99816; Potency, µM (titrated, usually from 115 µM), for inactives: at the top dose activity change, negative = inhibition, hits mostly inhibitors; Fluorescence polarization, FITC-PTAP peptide / Tsg101 binding; AID 493005; 340,000 tested, under 10 active; active means well fitted inhibition curve with a large enough effect in the main read-out, with a control signal flat, not every such curve was filed as active; inconclusive means small, poorly fitted or top-dose-only effect, or effect the other way, or a change in a side signal; inactive means no such curve, though single readings can be large or run the other way; further: potency means the concentration at half of the fitted maximal effect; % of control where 0% means no effect
#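 Compounds were pin-transferred onto Tsg101 binding domain (10 uM final) in HEPES pH 7.5 buffer, then FITC-PTAP peptide was added at 50 nM final. After 20 min at RT, polarization reported peptide displacement across a qHTS concentration series.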
# Vif-A3G inh: Vif-A3G binding inhibition | Q9HC16 | HeLa A3G-eYFP + Vif (tagged APOBEC3G with the HIV-1 protein that degrades it), YFP fluorescence, overnight | Potency, µM (series often up to 46.1 µM), without a hit: at the highest dose activity, negative = active, actives largely listed as inhibitors | 410,000 tested, 0.076% active; further: potency means the concentration at half of the fitted maximal effect; on the % scale 0 is the no-effect control and ±100 the full control effect; nearly all actives have a fitted effect of over 60% in size
#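 Read-out is eYFP fluorescence (Ex 488/Em 500-530) from Vif-expressing HeLa A3G-eYFP cells; more signal means A3G escaped Vif-mediated degradation. Cells plated overnight, compound pinned in, incubated overnight at 37 deg C.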
# CBFb RUNX1 block: inhibitors of human CBF-beta and RUNX1 interaction | AlphaScreen CBFb-His/RUNX1-biotin binding, biochemical | Potency, µM (highest dose often 59.8 µM), without a hit: top-dose activity, negative = inhibition, most hits filed as inhibitors | 230,000 tested, under 10 active; further: % of control where 0% means no effect
# Target sequence (Q01196 whole entry, looked up): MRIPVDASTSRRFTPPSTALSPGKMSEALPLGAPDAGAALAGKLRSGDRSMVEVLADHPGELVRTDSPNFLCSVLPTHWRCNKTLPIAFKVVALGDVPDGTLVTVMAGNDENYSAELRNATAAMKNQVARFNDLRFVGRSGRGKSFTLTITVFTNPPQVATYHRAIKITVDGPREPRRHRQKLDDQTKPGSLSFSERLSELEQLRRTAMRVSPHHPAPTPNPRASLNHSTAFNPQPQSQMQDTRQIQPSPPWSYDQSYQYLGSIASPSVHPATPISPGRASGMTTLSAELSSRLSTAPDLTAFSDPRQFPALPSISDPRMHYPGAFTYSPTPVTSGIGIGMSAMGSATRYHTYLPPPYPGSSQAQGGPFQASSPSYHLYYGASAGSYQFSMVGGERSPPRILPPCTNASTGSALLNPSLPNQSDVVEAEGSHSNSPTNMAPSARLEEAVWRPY
# Target sequence (Q13951 whole entry, looked up): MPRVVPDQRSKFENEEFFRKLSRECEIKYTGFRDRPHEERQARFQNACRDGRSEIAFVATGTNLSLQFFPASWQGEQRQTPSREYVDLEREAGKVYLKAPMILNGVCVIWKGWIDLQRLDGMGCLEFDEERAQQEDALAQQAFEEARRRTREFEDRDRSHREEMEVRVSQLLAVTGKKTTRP
#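 CBF-beta (His) and RUNX1 (biotin), 30 nM each; 20 min preassociation; + compound, 15 min; + beads 50 ng each (Ni, streptavidin), 90 min; RT; AlphaScreen read.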
# Starred values were filed as active, the others as inactive; ? = inconclusive; . = no result shown. Compounds with a hit are over-represented: about 0.37% of the library has one in this group of screens. Unless noted, the call rests on the fitted dose curve; in most records, active means well fitted curve in the direction sought with a large enough effect; inconclusive means small, poorly fitted or top-dose-only effect, or another doubt; inactive means no such curve, though single readings can be large; an effect the other way counts as inactive or inconclusive.
SMILES,MBNL1 CUG block,Vif-A3F inh,Epigenetic derep,PTAP TSG101 blk,Vif-A3G inh,CBFb RUNX1 block
Cc1cc(Nc2ccc(C)c(Cl)c2)n2nc(-c3ccccc3)nc2n1,.,?,11µM*,.,?,.
CCCc1ccc(/C=C2\C(=O)c3ccccc3C(O)=C2C(=O)OCC)cc1,?,.,?,.,.,-13%
Cc1cccc(C)c1Nc1nc2ccccc2nc1NS(=O)(=O)c1ccccc1,.,11µM*,1%,.,-15%,.
CN(C)CCN(C(=O)/C=C/c1cccs1)c1nc2c(F)cc(F)cc2s1,.,11µM*,1%,10%,-18%,16%
C(=C\c1ccnc2ccccc12)/c1ccc2ccccc2n1,.,.,.,.,-28%,.
COc1cc2c3nnc(-c4ccccc4)c-3cn(Cc3ccccc3F)c2cc1OC,55%,?,?,?,?,5%
COc1cc(N2CCCC2)c(OC)cc1/C=C1/NC(=S)NC1=O,?,?,16µM*,37%,?,-28%
COc1cc(N(C)C)c(OC)cc1/C=C/c1ccnc2ccccc12,.,.,.,.,7.1µM*,.
COc1ccc(OC)c(/C=C/c2nc3ccccc3[nH]c2=O)c1,10%,22µM*,.,?,?,.
CC(C)N(c1ccc(C=O)cc1)C(C)C,.,.,.,.,1%,.
CCCN1C(=O)/C(=C/c2ccc(N3CCOCC3)cc2)NC1=S,?,?,1%,?,?,4%
O=C(NCC1CCCO1)c1nn2c(C(F)(F)F)cc(-c3ccco3)nc2c1Cl (stereo not given),.,3%,.,?,2%,.
CCC/C=N/NC(=O)c1[nH]c2c([N+](=O)[O-])cccc2c1C,?,9%,-1%,-1%,7.1µM*,4%
CCN(CC)CCCNc1ccc2ncn3c4ccc(O)cc4c(=O)c1c23,.,22µM*,.,?,?,.
COc1ccnc(CSC(N)=Nc2ccccc2C(F)(F)F)c1,34%,6%,-1%,0%,-1%,3%
CCOc1ccccc1C1CC(c2cccs2)=NN1S(C)(=O)=O (stereo not given),12%,32µM*,12%,0%,-27%,3%
CC(C)(C)c1ccc(C(=O)C[n+]2cccc(Br)c2)cc1,.,.,.,.,-1%,.
O=C(Nc1ccc(Cl)cn1)c1cnn2c1NC(=C1CC1)C=C2C(F)F,.,.,.,.,3%,.
CC(=O)Nc1sc(/C(C#N)=C\c2cccc(Cl)c2)nc1-c1ccc(C)cc1,.,10µM*,7.9µM*,?,4µM*,9%
Oc1ccc(CNc2ccccc2)c2cccnc12,-12%,.,1%,-1%,1%,?
Nc1ccc(/C=C/c2ccnc3ccccc23)cc1,.,.,.,.,-3%,.
COc1ccccc1N1C(=O)C(Cl)=C(Nc2ccccc2O)C1=O,?,22µM*,13%,-5%,?,-22%
CC(C)(C)C(=O)c1sc2nc(-c3cccs3)cc(C(F)(F)F)c2c1N,27%,2.8µM*,11µM*,?,?,5%
CCCCCCCCCCCCCCCC[n+]1ccc(/C=C/c2c[nH]c3ccccc23)c2ccccc21,.,.,.,.,1%,.
CCCn1c(-c2ccc(F)cc2)nc2c(N3CCN(Cc4nc(OC)cc(OC)n4)CC3)nc(C)nc21,.,.,1%,.,.,2%
CCCCN(C)CC(O)Cn1cc(/C=C/C(=O)c2cccs2)c2ccccc21 (stereo not given),6%,28µM*,1%,24%,?,8%
Cc1cc(C)n(CC(O)COc2cccc(OCC(O)Cn3nc(C)cc3C)c2)n1 (stereo not given),-3%,12%,0%,0%,-3%,2%
